Reference: PubChem BioAssay AID1159580 (chemical genetic matrix, 2015)
About 2,000 (36%) of roughly 5,500 compounds were called active. Another 18% or so got no clear call; they are omitted. Rule as the data show it: active = normalized growth mostly below about 0.91 (no sharp cut-off); inconclusive = no clear call, values can overlap the other calls; inactive = mostly above about 0.92. Some of the results follow.

Assay: chemical genetic growth profiling, strain panel (AID 1159580);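 also: tested at 20 µM; growth read once vehicle control cultures reached saturation at 30 °C; 1 = growth at the plate median or of vehicle wells; lower values mean less growth of the strain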
Details: growth OD

Measured: normalized growth

CC1(C)S[C@@H]2[C@H](NC(=O)C(C(=O)O)c3ccccc3)C(=O)N2[C@H]1C(=O)O (stereo partly drawn)
inactive: S. cerevisiae deletion strains, locus YJR075W, strain HOC1, hits give low values 0.987 | S. cerevisiae deletion strains, locus YKL009W, strain mrt4, hits give low values 0.971 | S. cerevisiae deletion strains, locus YKL068W, hits give low values 0.994 | S. cerevisiae deletion strains, locus YKL085W, strain MDH1 (second series), hits give low values 1 | S. cerevisiae deletion strains, locus YKL085W, strain MDH1, hits give low values 1 | S. cerevisiae deletion strains, locus YKL160W, strain elf1, hits give low values 1 | S. cerevisiae deletion strains, locus YKR001C, strain vps1, hits give low values 0.982 | S. cerevisiae deletion strains, locus YKR026C, strain gcn3, hits give low values 0.985 | S. cerevisiae deletion strains, locus YKR091W, strain srl3, hits give low values 0.975 | S. cerevisiae deletion strains, locus YLL001W, strain dnm1, hits give low values 0.932 | S. cerevisiae deletion strains, locus YLL026W, hits give low values 0.96 | S. cerevisiae deletion strains, locus YLL041C, strain sdh2, hits give low values 0.982 | S. cerevisiae deletion strains, locus YLR027C, strain aat2, hits give low values 0.976 | S. cerevisiae deletion strains, locus YLR039C, strain RIC1, hits give low values 0.989 | S. cerevisiae deletion strains, locus YLR058C, strain SHM2, hits give low values 0.989 | S. cerevisiae deletion strains, locus YLR102C, strain apc9, hits give low values 0.997 | S. cerevisiae deletion strains, locus YLR113W, strain HOG1, hits give low values 0.992 | S. cerevisiae deletion strains, locus YLR221C, strain rsa3, hits give low values 0.928 | S. cerevisiae deletion strains, locus YLR258W, strain gsy2, hits give low values 0.967 | S. cerevisiae deletion strains, locus YLR262C, strain YPT6 (second series), hits give low values 1 | S. cerevisiae deletion strains, locus YLR262C, strain YPT6, hits give low values 1 | S. cerevisiae deletion strains, locus YLR268W, strain sec22, hits give low values 0.987 | S. cerevisiae deletion strains, locus YLR320W, strain mms22, hits give low values 0.967 | S. cerevisiae deletion strains, locus YLR330W, strain CHS5, hits give low values 0.992 | S. cerevisiae deletion strains, locus YLR342W, strain FKS1 (second series), hits give low values 0.998 | S. cerevisiae deletion strains, locus YLR342W, strain FKS1, hits give low values 0.982 | S. cerevisiae deletion strains, locus YLR357W, strain rsc2, hits give low values 0.967 | S. cerevisiae deletion strains, locus YLR370C, strain arc18, hits give low values 0.926 | S. cerevisiae deletion strains, locus YLR371W, strain rom2, hits give low values 0.988 | S. cerevisiae deletion strains, locus YLR384C, strain iki3, hits give low values 0.969 | S. cerevisiae deletion strains, locus YLR418C, strain cdc73, hits give low values 0.984 | S. cerevisiae deletion strains, locus YML016C, strain PPZ1, hits give low values 0.99 | S. cerevisiae deletion strains, locus YML032C, strain rad52, hits give low values 0.981 | S. cerevisiae deletion strains, locus YML120C, strain ndi1, hits give low values 0.946 | S. cerevisiae deletion strains, locus YML124C, strain tub3, hits give low values 1 | S. cerevisiae deletion strains, locus YMR058W, strain fet3, hits give low values 0.971 | S. cerevisiae deletion strains, locus YMR078C, strain ctf18, hits give low values 0.985 | S. cerevisiae deletion strains, locus YMR125W, strain sto1, hits give low values 0.956 | S. cerevisiae deletion strains, locus YMR129W, hits give low values 1 | S. cerevisiae deletion strains, locus YMR205C, strain PFK2, hits give low values 0.98 | S. cerevisiae deletion strains, locus YMR223W, strain ubp8, hits give low values 0.987 | S. cerevisiae deletion strains, locus YMR231W, strain pep5, hits give low values 0.988 | S. cerevisiae deletion strains, locus YMR307W, strain GAS1, hits give low values 0.917 | S. cerevisiae deletion strains, locus YNL067W, strain RPL9B, hits give low values 1 | S. cerevisiae deletion strains, locus YNL071W, strain lat1, hits give low values 0.995 | S. cerevisiae deletion strains, locus YNL153C, strain GIM3, hits give low values 0.989 | S. cerevisiae deletion strains, locus YNL183C, strain NPR1, hits give low values 0.94 | S. cerevisiae deletion strains, locus YNL209W, strain ssb2, hits give low values 0.969 | S. cerevisiae deletion strains, locus YNL233W, strain BNI4, hits give low values 0.975 | S. cerevisiae deletion strains, locus YNL248C, strain rpa49, hits give low values 1.02 | S. cerevisiae deletion strains, locus YNL250W, strain rad50, hits give low values 0.975 | S. cerevisiae deletion strains, locus YNL271C, strain bni1, hits give low values 0.984 | S. cerevisiae deletion strains, locus YNL298W, strain CLA4, hits give low values 0.99 | S. cerevisiae deletion strains, locus YNL307C, strain MCK1, hits give low values 0.992 | S. cerevisiae deletion strains, locus YNL322C, strain KRE1 (second series), hits give low values 0.971 | S. cerevisiae deletion strains, locus YNL322C, strain KRE1, hits give low values 0.997 | S. cerevisiae deletion strains, locus YNR049C, strain mso1, hits give low values 0.962 | S. cerevisiae deletion strains, locus YNR052C, strain pop2, hits give low values 0.983 | S. cerevisiae deletion strains, locus YOL006C, strain TOP1, hits give low values 0.985 | S. cerevisiae deletion strains, locus YOL012C, strain htz1 1.06 | S. cerevisiae deletion strains, locus YOL147C, strain pex11, hits give low values 0.982 | S. cerevisiae deletion strains, locus YOR001W, strain rrp6, hits give low values 1 | S. cerevisiae deletion strains, locus YOR061W, strain CKA2, hits give low values 0.994 | S. cerevisiae deletion strains, locus YOR069W, strain VPS5, hits give low values 0.991 | S. cerevisiae deletion strains, locus YOR070C, strain gyp1, hits give low values 0.972 | S. cerevisiae deletion strains, locus YOR080W, strain dia2, hits give low values 0.972 | S. cerevisiae deletion strains, locus YOR083W, strain WHI5, hits give low values 0.994 | S. cerevisiae deletion strains, locus YOR106W, strain vam3, hits give low values 0.993 | S. cerevisiae deletion strains, locus YOR136W, strain idh2, hits give low values 0.98 | S. cerevisiae deletion strains, locus YOR144C, strain elg1, hits give low values 0.983 | S. cerevisiae deletion strains, locus YOR184W, strain ser1, hits give low values 0.978 | S. cerevisiae deletion strains, locus YOR231W, strain MKK1, hits give low values 1.04 | S. cerevisiae deletion strains, locus YOR265W, strain rbl2, hits give low values 0.964 | S. cerevisiae deletion strains, locus YOR270C, strain vph1, hits give low values 0.978 | S. cerevisiae deletion strains, locus YOR290C, strain snf2, hits give low values 0.961 | S. cerevisiae deletion strains, locus YOR316C, strain cot1, hits give low values 0.981 | S. cerevisiae deletion strains, locus YPL051W, strain arl3, hits give low values 0.992 | S. cerevisiae deletion strains, locus YPL078C, strain atp4, hits give low values 1.01 | S. cerevisiae deletion strains, locus YPL106C, strain sse1, hits give low values 0.937 | S. cerevisiae deletion strains, locus YPL240C, strain hsp82, hits give low values 0.971 | S. cerevisiae deletion strains, locus YPL241C, strain CIN2, hits give low values 0.997 | S. cerevisiae deletion strains, locus YPL256C, strain CLN2, hits give low values 1.03 | S. cerevisiae deletion strains, locus YPR119W, strain clb2, hits give low values 0.991 | S. cerevisiae deletion strains, locus YPR141C, strain kar3, hits give low values 0.977 | S. cerevisiae deletion strains, locus YPR163C, strain tif3, hits give low values 0.989 | S. cerevisiae deletion strains, locus YPR167C, strain met16, hits give low values 0.99 | S. cerevisiae deletion strains, strain wtn01, hits give low values 0.984 | S. cerevisiae strains, strain wild type, hits give low values 0.999
